An excerpt weighted towards active compounds, which were near 0.9% of everything screened.
Six1-Eya2 inh: inhibitors of human Six1/Eya2 interaction; 0.56% of 360,000 active; AlphaScreen GST-Six1/His-Eya2 binding, biochemical; stronger effect = lower value; activity change, % (no concentration beside the values); in the data active = activity change below about -65%; inconclusive = mostly about -30% to -63%
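Homogeneous AlphaScreen proximity assay pairing GST-Six1 with His-tagged Eya2 (added as 5X mix: 250 nM and 500 nM) in 50 mM Tris pH 8.0, 300 mM NaCl, 1 mM TCEP. Glutathione donor and nickel acceptor beads; 1 h, 37 °C, dark.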
L3MBTL1 inh: blocks human L3MBTL1 | Q9Y468 | AlphaScreen L3MBTL1–H3K9me1 peptide binding | Potency, µM (series often up to 57.1 µM), most hits filed as inhibitors | 0.66% of 230,000 active | AID 485360; note: nearly all actives have a fitted effect of over 60% in size
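Displacement of a biotinylated histone H3(1-15) peptide monomethylated at Lys9 (75 nM) from L3MBTL1 (50 nM) was measured by AlphaScreen after a 30 min room-temperature compound incubation; cefsulodin titration served as intraplate control.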
B2AR arrestin: beta2AR (human) beta-arrestin recruitment activity; P07550; beta-arrestin recruitment to beta2AR, cell-based reporter; Potency, µM (top dose mostly 46.1 µM), usual class: activators; 0.02% of 330,000 active; note: nearly all actives have a fitted effect of over 65% in size
CtBP-E1A blk: inhibitors of CtBP/E1A interaction; activity change, % (concentration not given with the values); AID 651724; 0.49% of 340,000 active; AlphaScreen GST-E1A/His-CtBP binding, 1536-well; stronger effect = lower value; in the data active = activity change below about -65%; inconclusive = mostly about -30% to -63%
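GST-E1A and His-tagged CtBP (125 nM each as 5X stock) were preincubated with pin-transferred compound for 2 h at 37 °C in the dark, then glutathione donor and nickel acceptor beads were added for 1 h before AlphaScreen reading.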
Eya2 inh: Eya2 (human) phosphatase inhibition. O00167. recombinant Eya2, OMFP fluorescence dephosphorylation (OMFP is methylfluorescein phosphate). Potency, µM (highest dose often 76.9 µM), usual class: inhibitors. 0.006% of 330,000 active. AID 488837
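Eya2 (0.2 uM) preincubated 10 min at ambient with compound, then OMFP substrate added at 50 uM; 10 min reaction in 50 mM HEPES pH 7.5, 50 mM NaCl, 5 uM MgCl2, 0.05% BSA, 1 mM DTT. Fluorescence read at Ex 485/Em 525 nm.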
Hits are given with their value; i = inactive; ? = inconclusive; nt = no result shown; [ ] = remark or other dose. Unless noted, calls come from the whole dose curve; as a rule, active = well fitted curve in the direction sought with a large enough effect; inconclusive = small, poorly fitted or top-dose-only effect, or another doubt; inactive = no such curve, though single readings can be large; an effect the other way counts as inactive or inconclusive.

SMILES	Six1-Eya2 inh	L3MBTL1 inh	B2AR arrestin	CtBP-E1A blk	Eya2 inh
N=C(N)c1ccc(N=Nc2c(O)ccc3c2[nH]c2ccccc23)cc1	?	nt	nt	-67	nt
O=C(NCc1ccc(Cl)nc1)c1ccc2nc([C@@H]3O[C@H](CO)[C@H](O)[C@H](O)[C@H]3O)[nH]c2c1	i	nt	nt	i	nt
O=C(OCC#CCNc1nnc(-c2cccc3ccccc23)o1)c1cccs1	nt	i	i	nt	i
NC(=O)NC(=O)CC1S/C(=N/N=C2\CSC(=O)N2)NC1=O (stereo unspecified)	-90	?	i	-93	i
Cc1ccc(C2(C)NC(=O)N(CC(=O)Nc3ccccc3N3CCCC3)C2=O)cc1 (stereo unspecified)	i	2.82µM	i	i	i
O=C(N/N=C/C=C/c1ccco1)c1cnccn1	i	7.1µM	i	i	i
COc1cccc(CNc2cccc(C(F)(F)F)c2)c1O	i	nt	i	i	i
CN1CCC(=O)N(CCOc2ccccc2)CC1	-83.5	i	i	-85.6	i
Cc1cc(C)cc(NC(=O)c2ccc(CSc3nnnn3C)cc2)c1	i	i	i	i	i
CCc1nnc(NC(=O)Cc2ccc(Br)cc2)s1	i	i	i	i	i
COc1ccc(NC(=O)CSc2ccc3nnc(-c4cccnc4)n3n2)cc1OC	i	nt	i	i	i
O=C(CSc1nnc(C2CC2)n1CC1CCCO1)Nc1ccc(Cl)cc1 (stereo unspecified)	i	nt	i	i	i
Cc1cc(/C=C\c2ccc3cc(N(C)C)ccc3[n+]2C)c(C)n1-c1ccccc1	i	31.6µM	i	i	i
Oc1ccccc1/C=N/NC(=S)NCCc1ccccc1	?	nt	i	-65.3	i
CN(CC(=O)O)Cc1nc2ccccc2[nH]1	-76	nt	i	?	i
O=C(Cc1ccc(F)cc1)Oc1ccc(C(=S)N2CCCC2)cc1	-71	i	i	i	i
O=C(CSc1ccc(-c2ccccn2)nn1)NC1CCCCC1	-90	nt	i	-72	i
Cc1c(/C=N/NC(=O)COc2ccccc2[N+](=O)[O-])c2ccccc2n1C	i	i	i	nt	i
Cc1cccc(NC(=O)CCC(=O)N/N=C/c2cc([N+](=O)[O-])ccc2O)c1	-79	i	i	-90	i
COc1cccc(/C=N/N2C(=O)CSC2=S)c1O	-90	25µM	i	i	i
O=c1c2ccccc2nc2n1CCCCC2	i	i	i	i	i
O=C(NNC(=O)c1cccs1)c1ccccn1	-74.5	nt	nt	?	nt
O=C(/C=C1\NC2(CCCC2)Cc2ccccc21)C(=O)N/N=C/c1ccc(O)c(O)c1	i	14µM	i	i	i
Cc1ccc(C(=O)N/C(=C\c2ccco2)C(=O)NCCCn2ccnc2)cc1	-77	?	i	i	i
CCC(NC(C)C)C(O)c1ccc(O)c2[nH]c(=O)ccc12 (stereo unspecified)	i	i	0.18µM	i	i
SMILES	Six1-Eya2 inh	L3MBTL1 inh	B2AR arrestin	CtBP-E1A blk	Eya2 inh
Fc1cccc(CNc2ncnc3ccc(-c4ccoc4)cc23)c1	nt	i	i	nt	i
CC(C)(C(=O)N[C@H](CO)c1ccccc1)C(=O)N[C@H](CO)c1ccccc1	i	i	i	i	i
O=C(O)c1cc(S(=O)(=O)N2CCN(C(c3ccccc3)c3ccccc3)CC2)ccc1Cl	i	nt	i	i	i
CC(=O)c1ccccc1NS(=O)(=O)c1cccc2nonc12	i	nt	i	i	i
O=C(CN1C(=O)/C(=C/c2ccccc2)SC1=S)N1CCN(CCc2ccccn2)CC1	i	nt	i	i	i
COc1cccc(/C=N/NC(=O)N/N=C/c2cccc(OC)c2O)c1O	?	i[2.29 µM]	i	?	i
c1ccc(CNc2nc(-c3ccccn3)nc3ccccc23)cc1	?	nt	i	-77	i
NC(=S)NN=Cc1cc(-c2cccc(N)c2)ccn1	-88	nt	nt	-81	nt
Cc1ccc(CNC(=O)C2CCN(c3nn4c(=O)cc(C)nc4s3)CC2)cc1	?	nt	i	?	i
Cc1nc2ccc(NC(=O)N3CCCCC3)cc2nc1C	i	i	i	i	i
Cc1cc(/C=C(/C#N)c2nc3ccccc3[nH]2)c(C)n1-c1ccccc1C(=O)O	?	nt	i	i	i
Cn1nc([N+](=O)[O-])nc1Sc1cccc2cccnc12	-90.1	i	i	nt	i
O=C(O)c1ccccc1N=Nc1c(O)[nH]c2ccc([N+](=O)[O-])cc12	-72.0	nt	i	-85.0	i
C[C@@H]1CN([C@H](C)CO)C(=O)CCCn2nncc2CO[C@H]1CN(C)Cc1ccc2c(c1)OCCO2	i	nt	nt	i	nt
O=c1[nH]cnc2nc(-c3ccccc3)c(-c3ccccc3)nc12	i	i	i	i	i
Cc1ccc(O)c(/C=N/NC(=O)c2[nH]ncc2Br)c1	i	i	i	i	i
Oc1c(C(Nc2cccc(C(F)(F)F)c2)c2cccnc2)ccc2cccnc12 (stereo unspecified)	-82	?	i	-86	i
c1ccc2[nH]c(-c3cnco3)cc2c1	i	i[2.29 µM]	i	i	i
Cc1nc(C)c(C(=O)OCC(=O)NCCc2ccc(F)cc2)s1	i	i	i	i	i
Cc1c(Cl)cccc1-n1c(SCC(=O)N2CCC(C(=O)O)CC2)nc2ccccc2c1=O	i	nt	i	i	i
CC(Sc1nnc(NC2CCCCC2)s1)C(=O)Nc1ccc2c(c1)C(=O)c1ccccc1C2=O (stereo unspecified)	-75	i	i	i	i
COCC(=O)Nc1ccc2c(c1)[C@@H]1C[C@H](CC(=O)OC)O[C@H](CO)[C@@H]1O2	i	nt	nt	i	nt
S=c1[nH]nc(-c2ccccn2)n1/N=C/c1cccc2ccccc12	-67	32µM	i	?	i
Cc1nc2ccc(C(=O)N/N=C/c3cc([N+](=O)[O-])ccc3O)cc2[nH]1	-92	i	i	-92	i
COc1ccc(N/N=C(/C(C)=O)N2CCCc3ccccc32)cc1	?	i	i	i	i
SMILES	Six1-Eya2 inh	L3MBTL1 inh	B2AR arrestin	CtBP-E1A blk	Eya2 inh
FC(F)(F)C1=Nc2cccc3cccc(c23)N1	?	2.5µM	i	i	i
Nc1nc(NC(=O)C(Cl)(Cl)Cl)nn1-c1ccccc1	i	28µM	i	i	i
O=[N+]([O-])c1cc(Cl)ccc1Nc1ccccc1	-78	28µM	i	nt	i
Cc1ccc(NCc2ccc(O)c3ncccc23)cc1C	-69.5	i	i	-79.6	i
O=C(N/N=C(\c1ccccc1)c1cccnc1)c1cccc(F)c1	-79.7	nt	i	i	i
CNc1ccc(Br)cc(C(=O)/C=C/c2ccc(OC)cc2)c1=O	i	i	i	i	i
COc1cccc(C#CC2=CC(=O)C[C@H](c3ccc(F)cc3)C2)c1	i	nt	nt	i	nt
COc1cccc(CN2CCNC(=O)C2CC(=O)NCC2CCOCC2)c1 (stereo unspecified)	i	nt	i	i	i
O=C(Cc1cccs1)Nc1ccc(S(=O)(=O)Nc2ncccn2)cc1	i	?	i	i	i
Cc1cc(NC(=O)c2ccc(Cn3nc(C)c(Br)c3C)o2)no1	-70	nt	i	i	i
Cn1nnnc1SCc1ccc(C(=O)Nc2nccs2)cc1	-70.4	i[11.4 µM]	i	-79.7	i
Cc1cc(/C=N/NC(=O)c2cccc(N(C)C)c2)c(C)n1-c1cc(C(=O)O)cc(C(=O)O)c1	-67	nt	i	?	?

Compound activity as filed in PubChem.
